Inconclusive results are not listed. A call without a number means that no potency is given here. Calls of active or inactive are those of the source. Unless noted, calls follow the shape of the dose curve; as a rule, active = well fitted curve in the direction sought with a large enough effect; inconclusive = small, poorly fitted or top-dose-only effect, or another doubt; inactive = no such curve, though single readings can be large; an effect the other way counts as inactive or inconclusive.
Legend:
[1] = system: Zika virus NS2B-NS3 protease; assay: Primary screen GU AMC qHTS for Zika virus inhibitors (AID 1347154); also: nearly all actives have a fitted effect of over 70% in size; also: potency is read from the fitted curve at half-maximal effect
Method in brief: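 Unlinked Zika NS2B hydrophilic domain/NS3 protease domain noncovalent complex (25 nM final) in 10 mM Tris-HCl pH 8.0, 0.01% Tween 20, with AMC peptide substrate. Fluorescence (ex 340, em 450 nm) change over 15 min, room temperature; percent inhibition fitted to 4-parameter Hill equation.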

[2] = Primary qHTS for small molecule stabilizers of the endoplasmic reticulum resident proteome: Secreted ER Calcium Modulated Protein (SERCaMP) assay (AID 1508630)
Method in brief: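 GLuc-SERCaMP-expressing SH-SY5Y cells, pretreated 16 h with compound, are challenged with thapsigargin to empty ER calcium stores; after 4 h, coelenterazine is added directly to the medium and luminescence is imaged.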

[3] = AP1 Signaling Pathway (AID 357; active = well fitted curve in either direction with a large enough effect, not every such curve was filed as active;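 also: ME-180 reporter cells stimulated with EGF at its EC50 level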)
Method in brief: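 Beta-lactamase reporter under AP-1 response element, ME-180 background. Stimulus: EC50 EGF. Compound exposure 5 h, 37 °C. Detection: CCF4, 2.5 h RT, 460/530 nm. Values: AC50 from titration.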

[4] = target: Cytochrome P450 1A2 (Homo sapiens) (UniProt P05177); assay: p450-cyp1a2 (AID 410; calls by dose curve; also: potency is read from the fitted curve at half-maximal effect)
Method in brief: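 Luminescent readout of luciferin formed from Luciferin-ME by human CYP1A2; data normalized against complete inhibition by 57 uM furafylline. Enzyme 20nM, substrate 100uM at Km, 100mM KPO4 buffer, 60 min reaction at room temperature.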

[5] = Stat Signaling Pathway (AID 446; active = well fitted curve in either direction with a large enough effect, not every such curve was filed as active;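 also: ME-180 cervical cancer cells given 40 pM IL-6 alongside compound; SIE-controlled beta-lactamase reporter measured as 460/530 nm FRET emission ratio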)
Method in brief: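 ME-180 cells carrying a SIE-driven beta-lactamase reporter are stimulated with 40 pM IL-6 for 5 h at 37C in the presence of compound. The 460/530 nm FRET substrate ratio is read after 2.5 h at RT. Data are normalised to 300 pM IL-6 and to 125 nM JAK inhibitor controls.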

[6] = target: Glucocorticoid receptor (Homo sapiens) (UniProt P04150); assay: GR-GFP Redistribution (AID 450;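 active = compounds whose dose series gives a full or clear partial fitted curve of increased nuclear translocation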; also: potency is read from the fitted curve at half-maximal effect); conditions: U2OS GR-GFP nuclear translocation, laser cytometry, 2 h
[7] = target: Glucocorticoid receptor (Homo sapiens) (UniProt P04150); assay: GR-EFC Redistribution (AID 451; calls by dose curve; also: potency is read from the fitted curve at half-maximal effect); conditions: CHO-K1 GR-EFC translocation, beta-gal luminescence, 2 h
Method in brief: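 CHO-K1 cells stably expressing nuclear-localized β-gal enzyme acceptor and GR fused C-terminally to the enzyme donor fragment; ligand-driven nuclear translocation restores β-gal by complementation. Compounds titrated up to 46 uM final, 2 h at 37 °C; luminescence read.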

[8] = target: Mitogen-activated protein kinase 10 (Mus musculus) (UniProt Q61831); assay: JNK3 AlphaScreen Assay (AID 530; active = well fitted curve in either direction with a large enough effect, not every such curve was filed as active;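 also: kinase came from lysate of stimulated human HepG2 cells; signal reports phosphorylation of biotinylated GST-cJun 1-79 at Ser73 with 10 µM ATP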)
Method in brief: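 Inhibitors reduce antibody binding to phosphorylated biotin-cJun, lowering AlphaScreen luminescence. Lysates from HepG2 cells pre-activated by IL-1beta plus TNF-alpha supplied JNK3; compounds were titrated.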

[9] = target: 3',5'-cyclic-AMP phosphodiesterase 4B (Homo sapiens) (UniProt Q07343); assay: qHTS Assay for Inhibitors of PDE-IV (AID 607; active = well fitted activation curve with a large enough effect in the main read-out, with a control signal flat, not every such curve was filed as active)
Method in brief: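 HEK293 ACTOne cells with CNG channel (1000/well), endogenous PDE4; membrane potential dye, compounds up to 22.9 uM final. Fluorescence Ex 535/Em 590; RO 20-1724 (100 uM final) as reference.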

[10] = target: Guanine nucleotide-binding protein G(i) subunit alpha-1 (Homo sapiens) (UniProt P63096); assay: qHTS Assay for Inhibitors of RGS12 GoLoco Motif Activity (Green Fluorophore) (AID 879);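 also: negative values mean loss of peptide binding seen as reduced polarization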
Method in brief: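 Fluorescence polarization assay: 50 nM Gαi1 with 10 nM FITC-labeled RGS12 GoLoco peptide in 10 mM Tris pH 7.5, 150 mM NaCl, 0.1 mM GDP, 0.05% NP40, 10 min at room temperature with compound.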

[11] = target: Muscarinic acetylcholine receptor M1 (Rattus norvegicus) (UniProt P08482); assay: qHTS Assay for Antagonists of Acetylcholine Muscarinic M1 Receptor: Measurement of IP-One Response (AID 944); also: nearly all actives have a fitted effect of over 75% in size; also: potency is read from the fitted curve at half-maximal effect
Method in brief: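 M1-CHO (rat), 2000 cells/well, overnight recovery; cpd 10 min; carbachol EC80 (200 nM), 30 min, HEPES buffer + 50 mM LiCl pH 7.4; IP-One HTRF, Ex 337, Em 620/665 nm.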

[12] = target: Pyruvate kinase (Leishmania mexicana) (UniProt Q27686); assay: qHTS Validation Assay for Inhibitors of Leishmania Mexicana Pyruvate Kinase (AID 945)
Method in brief: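 Pyruvate kinase activity of E451W LmPYK (0.2 nM) was followed as ATP output after 1 h at room temperature with 0.5 mM PEP and 0.1 mM ADP, detected by PKLight luminescence.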

[13] = target: Pyruvate kinase PKM (Homo sapiens) (UniProt P14618); assay: qHTS Assay for Activators of Human Muscle Pyruvate Kinase (AID 954; active = well fitted curve in the direction sought with a large enough effect, not every such curve was filed as active)
Method in brief: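 Purified human PKM2 (0.1 nM) with 0.5 mM PEP (Km) and 0.1 mM ADP in 50 mM imidazole pH 7.2, KCl, MgCl2, 1 h at room temperature; ATP formed read by coupled luciferase luminescence. Normalized to no-enzyme/110 uM thiadiazolimine inhibition; 0.3 nM enzyme column for activation.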

[14] = target: Alpha-galactosidase (Coffea arabica) (UniProt Q42656); assay: Counterscreen for Glucocerebrosidase Inhibitors: qHTS Assay for Coffee Bean alpha-Galactosidase at pH 4.5 (AID 957)
Method in brief: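 Coffee bean alpha-galactosidase 2 nM, substrate 4-MU-alpha-Gal 80 uM, pH 4.5 citrate/Tween-20, 20 min RT. Cpd titration 0.7 nM–77 uM. Stop pH 10, fluorescence 365/440 nm; Hill-equation AC50.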

[15] = target: alpha-glucosidase (Oryza sativa, rice) (UniProt Q653V4); assay: Counterscreen for Glucocerebrosidase Inhibitors: qHTS Assay for Rice alpha-Glucosidase at pH 5.0 (AID 997)
Method in brief: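 Rice alpha-glucosidase (4 nM final) with 400 uM 4-methylumbelliferyl-alpha-D-glucopyranoside in citrate buffer pH 5.0, 20 min at room temperature, stopped at pH 10; fluorescence 365/440 nm, compounds 0.7 nM–77 uM, AC50 from Hill fits.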

[16] = target: Alpha-galactosidase (Coffea arabica) (UniProt Q42656); assay: Counterscreen for Glucocerebrosidase Inhibitors: qHTS Assay for Coffee Bean alpha-Galactosidase at pH 5.9 (AID 998)
Method in brief: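 Green coffee bean enzyme (2 nM final) was incubated with compounds (0.7 nM–77 uM) and 4-methylumbelliferyl alpha-D-galactopyranoside (80 uM) in citrate buffer pH 5.9, 20 min at room temperature. High-pH stop; fluorescence 365/440 nm; AC50 from Hill fits.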

[17] = qHTS Assay for Lipid Storage Modulators (AID 1519; calls by dose curve); conditions: Drosophila S3 cells, BODIPY lipid droplet/cell ratio, laser cytometry, cells loaded with oleic acid; for activity change, negative = inhibition: at 57.5 µM (top of the series)
Method in brief: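 Cells seeded at 5,000 per well were treated with compounds over a concentration series and loaded with oleic acid (400 uM, as added). Lipid droplet fluorescence (488 nm excitation, 500-530 nm channel) was read by laser-scanning cytometry and normalized to 20 uM Triacsin C.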

[18] = target: Ubiquitin carboxyl-terminal hydrolase 1 (Homo sapiens) (UniProt O94782); assay: Inhibitors of USP1/UAF1: Pilot qHTS (AID 504865);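 also: rhodamine fluorescence freed from ubiquitin-rhodamine substrate followed over time; top concentration of the series differs between compounds; nearly all actives have a fitted effect of over 35% in size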
Method in brief: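 Kinetic fluorescence assay: 1nM USP1/UAF1, 15 min compound preincubation, then 150nM Ub-Rho; 480/540 nm.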

[19] = target: DNA dC->dU-editing enzyme APOBEC-3G (Homo sapiens) (UniProt Q9HC16); assay: qHTS for inhibitors of Vif-A3G interactions: Validation (AID 588379)
Method in brief: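 HeLa cells stably expressing Vif and A3G-eYFP, 700 cells/well, incubated overnight at 37 deg C, then exposed to compound overnight at 37 deg C. Inhibition of Vif-mediated degradation read as increased yellow fluorescence (Ex 488/Em 500-530) by laser-scanning cytometry.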

[20] = measured here: cell count channel max response
[21] = measured here: lipid channel max response

Pyruvate kinase PKM (Homo sapiens), sequence (P14618 whole entry, looked up): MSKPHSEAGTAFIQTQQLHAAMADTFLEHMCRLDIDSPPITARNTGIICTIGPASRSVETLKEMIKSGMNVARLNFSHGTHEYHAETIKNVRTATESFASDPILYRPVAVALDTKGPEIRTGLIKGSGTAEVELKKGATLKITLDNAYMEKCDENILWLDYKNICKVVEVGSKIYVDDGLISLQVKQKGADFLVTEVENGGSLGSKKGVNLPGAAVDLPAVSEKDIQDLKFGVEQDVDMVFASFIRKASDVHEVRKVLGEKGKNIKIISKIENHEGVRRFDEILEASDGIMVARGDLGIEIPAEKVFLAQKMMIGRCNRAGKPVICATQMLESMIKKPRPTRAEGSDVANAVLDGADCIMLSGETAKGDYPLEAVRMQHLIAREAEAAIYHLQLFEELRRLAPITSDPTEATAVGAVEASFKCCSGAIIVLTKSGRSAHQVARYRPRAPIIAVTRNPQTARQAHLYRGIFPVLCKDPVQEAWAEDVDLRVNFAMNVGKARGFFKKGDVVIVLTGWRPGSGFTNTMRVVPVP
Cytochrome P450 1A2 (Homo sapiens), sequence (P05177 whole entry, looked up): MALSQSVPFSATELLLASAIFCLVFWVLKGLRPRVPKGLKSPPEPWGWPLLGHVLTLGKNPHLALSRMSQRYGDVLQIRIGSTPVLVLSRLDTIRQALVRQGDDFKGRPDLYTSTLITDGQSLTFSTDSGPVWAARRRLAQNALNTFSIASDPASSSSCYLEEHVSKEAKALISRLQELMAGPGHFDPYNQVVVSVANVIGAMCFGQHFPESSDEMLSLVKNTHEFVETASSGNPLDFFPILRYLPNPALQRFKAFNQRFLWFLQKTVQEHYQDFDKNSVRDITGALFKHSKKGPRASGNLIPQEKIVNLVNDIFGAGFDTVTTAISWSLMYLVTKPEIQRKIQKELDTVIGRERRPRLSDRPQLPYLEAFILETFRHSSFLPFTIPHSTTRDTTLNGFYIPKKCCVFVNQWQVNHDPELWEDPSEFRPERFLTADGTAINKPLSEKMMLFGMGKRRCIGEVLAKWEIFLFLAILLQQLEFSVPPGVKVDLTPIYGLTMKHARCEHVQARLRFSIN
Guanine nucleotide-binding protein G(i) subunit alpha-1 (Homo sapiens), sequence (P63096 whole entry, looked up): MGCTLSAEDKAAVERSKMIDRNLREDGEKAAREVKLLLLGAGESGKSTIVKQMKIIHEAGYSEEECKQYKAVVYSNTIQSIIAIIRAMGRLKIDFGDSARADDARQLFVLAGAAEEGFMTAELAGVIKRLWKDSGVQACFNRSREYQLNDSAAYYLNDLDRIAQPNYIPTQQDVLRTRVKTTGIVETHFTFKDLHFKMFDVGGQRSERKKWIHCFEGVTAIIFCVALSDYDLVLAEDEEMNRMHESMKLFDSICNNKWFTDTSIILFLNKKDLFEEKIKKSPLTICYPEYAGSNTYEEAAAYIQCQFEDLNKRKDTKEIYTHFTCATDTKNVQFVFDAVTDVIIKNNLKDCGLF
Glucocorticoid receptor (Homo sapiens), sequence (P04150 whole entry, looked up, the tested form may be a part): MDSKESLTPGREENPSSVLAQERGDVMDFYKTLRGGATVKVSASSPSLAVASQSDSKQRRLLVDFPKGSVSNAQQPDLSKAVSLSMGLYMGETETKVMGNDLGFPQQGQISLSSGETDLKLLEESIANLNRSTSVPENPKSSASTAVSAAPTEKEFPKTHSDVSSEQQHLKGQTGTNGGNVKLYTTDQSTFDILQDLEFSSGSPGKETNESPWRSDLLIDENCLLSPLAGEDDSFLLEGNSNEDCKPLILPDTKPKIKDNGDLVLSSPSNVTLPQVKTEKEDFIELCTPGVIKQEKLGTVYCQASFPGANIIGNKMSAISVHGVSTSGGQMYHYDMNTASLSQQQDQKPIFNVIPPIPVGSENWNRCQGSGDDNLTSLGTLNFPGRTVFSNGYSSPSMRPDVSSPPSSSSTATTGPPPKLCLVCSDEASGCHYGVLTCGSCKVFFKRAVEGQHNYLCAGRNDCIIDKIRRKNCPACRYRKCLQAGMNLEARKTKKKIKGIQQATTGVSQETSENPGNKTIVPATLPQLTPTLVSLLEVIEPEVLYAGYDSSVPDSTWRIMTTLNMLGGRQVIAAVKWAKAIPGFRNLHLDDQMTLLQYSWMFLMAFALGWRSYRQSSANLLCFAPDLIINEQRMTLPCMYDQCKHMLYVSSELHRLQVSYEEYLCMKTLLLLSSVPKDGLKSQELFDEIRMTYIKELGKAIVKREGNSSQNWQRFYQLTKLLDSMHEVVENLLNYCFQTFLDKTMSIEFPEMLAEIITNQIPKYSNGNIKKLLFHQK
Alpha-galactosidase (Coffea arabica), sequence (Q42656 whole entry, looked up): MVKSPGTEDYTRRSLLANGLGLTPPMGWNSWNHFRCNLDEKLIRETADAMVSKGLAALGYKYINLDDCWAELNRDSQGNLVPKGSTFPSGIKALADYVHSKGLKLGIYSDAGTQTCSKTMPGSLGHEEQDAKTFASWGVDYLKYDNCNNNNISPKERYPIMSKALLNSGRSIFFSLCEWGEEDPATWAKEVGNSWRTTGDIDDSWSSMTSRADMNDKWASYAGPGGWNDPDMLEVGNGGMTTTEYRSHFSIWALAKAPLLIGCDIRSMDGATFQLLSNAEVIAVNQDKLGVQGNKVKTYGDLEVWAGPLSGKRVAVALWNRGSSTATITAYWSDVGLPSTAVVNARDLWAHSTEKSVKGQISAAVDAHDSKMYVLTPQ
3',5'-cyclic-AMP phosphodiesterase 4B (Homo sapiens), sequence (Q07343 whole entry, looked up): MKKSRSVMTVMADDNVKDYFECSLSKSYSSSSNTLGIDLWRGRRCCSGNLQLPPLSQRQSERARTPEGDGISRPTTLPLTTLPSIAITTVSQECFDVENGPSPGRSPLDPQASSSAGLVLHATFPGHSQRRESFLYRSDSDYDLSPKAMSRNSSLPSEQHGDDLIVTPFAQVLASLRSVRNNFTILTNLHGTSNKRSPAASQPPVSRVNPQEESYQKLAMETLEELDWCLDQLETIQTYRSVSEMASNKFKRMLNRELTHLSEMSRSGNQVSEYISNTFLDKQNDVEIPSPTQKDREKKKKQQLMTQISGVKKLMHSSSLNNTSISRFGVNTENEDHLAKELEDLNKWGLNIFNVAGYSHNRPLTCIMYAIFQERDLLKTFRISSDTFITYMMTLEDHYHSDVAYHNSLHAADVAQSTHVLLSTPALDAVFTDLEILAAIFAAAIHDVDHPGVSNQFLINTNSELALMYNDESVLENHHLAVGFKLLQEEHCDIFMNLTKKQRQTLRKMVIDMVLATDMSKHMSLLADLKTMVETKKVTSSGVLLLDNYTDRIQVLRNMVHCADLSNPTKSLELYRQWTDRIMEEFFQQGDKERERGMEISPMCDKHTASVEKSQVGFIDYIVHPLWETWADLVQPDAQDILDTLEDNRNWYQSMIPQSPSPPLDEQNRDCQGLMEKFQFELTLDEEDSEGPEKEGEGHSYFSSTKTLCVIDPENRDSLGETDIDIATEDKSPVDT
Muscarinic acetylcholine receptor M1 (Rattus norvegicus), sequence (P08482 whole entry, looked up): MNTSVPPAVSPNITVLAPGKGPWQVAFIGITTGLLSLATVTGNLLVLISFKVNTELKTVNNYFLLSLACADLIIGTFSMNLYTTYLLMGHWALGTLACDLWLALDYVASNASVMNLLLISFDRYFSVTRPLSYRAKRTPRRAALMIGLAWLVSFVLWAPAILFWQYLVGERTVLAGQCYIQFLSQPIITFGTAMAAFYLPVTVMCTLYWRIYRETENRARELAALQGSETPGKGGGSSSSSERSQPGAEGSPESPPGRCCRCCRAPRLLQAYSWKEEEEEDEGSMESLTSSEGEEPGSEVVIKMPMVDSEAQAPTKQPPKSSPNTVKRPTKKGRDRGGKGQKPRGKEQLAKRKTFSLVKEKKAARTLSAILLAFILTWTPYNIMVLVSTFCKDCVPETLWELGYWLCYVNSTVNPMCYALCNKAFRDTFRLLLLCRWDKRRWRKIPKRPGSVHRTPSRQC
Ubiquitin carboxyl-terminal hydrolase 1 (Homo sapiens), sequence (O94782 whole entry, looked up): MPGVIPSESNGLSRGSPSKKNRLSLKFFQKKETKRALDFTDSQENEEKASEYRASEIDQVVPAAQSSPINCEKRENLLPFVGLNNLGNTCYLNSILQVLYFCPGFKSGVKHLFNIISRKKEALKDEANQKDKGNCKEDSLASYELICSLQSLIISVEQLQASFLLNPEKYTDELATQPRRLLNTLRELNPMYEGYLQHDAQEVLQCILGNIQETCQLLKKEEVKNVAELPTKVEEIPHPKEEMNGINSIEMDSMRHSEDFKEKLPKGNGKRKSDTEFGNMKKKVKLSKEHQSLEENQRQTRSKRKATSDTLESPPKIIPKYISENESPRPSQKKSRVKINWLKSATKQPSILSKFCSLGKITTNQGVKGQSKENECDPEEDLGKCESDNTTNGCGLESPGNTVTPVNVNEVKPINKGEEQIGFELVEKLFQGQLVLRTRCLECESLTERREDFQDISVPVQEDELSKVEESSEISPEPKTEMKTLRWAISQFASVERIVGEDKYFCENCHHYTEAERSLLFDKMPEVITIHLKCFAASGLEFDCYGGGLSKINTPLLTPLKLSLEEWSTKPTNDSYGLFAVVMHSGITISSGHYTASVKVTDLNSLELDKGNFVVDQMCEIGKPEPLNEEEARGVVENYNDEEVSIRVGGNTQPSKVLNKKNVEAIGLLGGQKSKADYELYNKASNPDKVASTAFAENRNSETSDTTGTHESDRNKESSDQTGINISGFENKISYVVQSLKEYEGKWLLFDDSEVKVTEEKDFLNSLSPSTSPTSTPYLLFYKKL
DNA dC->dU-editing enzyme APOBEC-3G (Homo sapiens), sequence (Q9HC16 whole entry, looked up): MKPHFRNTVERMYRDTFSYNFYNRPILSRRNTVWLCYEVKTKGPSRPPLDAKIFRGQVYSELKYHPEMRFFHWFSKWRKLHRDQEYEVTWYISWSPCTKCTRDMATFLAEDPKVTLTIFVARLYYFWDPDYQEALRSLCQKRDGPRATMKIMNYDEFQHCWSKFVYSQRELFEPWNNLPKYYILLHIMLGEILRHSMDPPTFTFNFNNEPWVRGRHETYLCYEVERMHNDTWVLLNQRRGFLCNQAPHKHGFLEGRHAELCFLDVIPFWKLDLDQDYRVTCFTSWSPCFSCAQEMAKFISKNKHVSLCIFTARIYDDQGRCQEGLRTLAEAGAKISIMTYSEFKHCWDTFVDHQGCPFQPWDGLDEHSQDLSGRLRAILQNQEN

CCCCCCCCCCCCCCCCOC[C@@H](O)COP(=O)([O-])OCC[N+](C)(C)C
activity change, negative = inhibition [1]: 3.47% [at 6.83 µM] (inactive)
activity change, negative = inhibition [2]: 13.1% [at 3.88 µM] (inactive)

C=C1C([C@@H](O)C[C@H](C)C2O[C@@]3(CCCCO3)CC[C@H]2C)OC2CC[C@@]3(CC[C@@H](/C=C/[C@@H](C)C4CC(C)=C[C@]5(O4)O[C@H](C[C@@](C)(O)C(=O)O)CCC5O)O3)OC2[C@@H]1O (stereo partly specified)
activity change, negative = inhibition [1]: 0.872% [at 4.99 µM] (inactive)
activity change, negative = inhibition [2]: -21.6% [at 1.51 µM] (inactive)

CC(CN)CC(=O)O (stereo unspecified)
Potency [1]: inactive
Potency [2]: inactive

O=C(O)C1CN(CP(=O)(O)O)CCN1 (stereo unspecified)
Potency [1]: inactive
Potency [2]: inactive

Nc1ncnc2c1ncn2[C@@H]1O[C@H](COP(=O)(O)CP(=O)(O)O)[C@@H](O)[C@H]1O
Potency [1]: inactive
Potency [2]: inactive

CSCC[C@H](NC(=O)[C@H](Cc1ccccc1)NC(=O)CNC(=O)CNC(=O)[C@@H](N)Cc1ccc(O)cc1)C(=O)O
activity change, negative = inhibition [1]: -0.9% [at 6.83 µM] (inactive)
activity change, negative = inhibition [2]: -26.7% [at 3.88 µM] (inactive)

CC(C)(C)c1o[nH]c(=O)c1C[C@H](N)C(=O)O
outcome [3]: inactive
Potency [4]: inactive
outcome [5]: inactive
Potency [6]: > 46 µM (inactive)
Potency [7]: > 46 µM (inactive)
outcome [8]: inactive
Potency [9]: inactive
outcome [10]: inactive
Potency [11]: inactive
outcome [12]: inactive
outcome [13]: inactive
outcome [14]: inactive
outcome [15]: inactive
outcome [16]: inactive
activity change, negative = inhibition [17]: 1.88% (inactive)
max response [17, 20]: -7.92%
max response [17, 21]: -7.95%
Potency [18]: inactive
Potency [19]: inactive
Potency [1]: inactive
Potency [2]: inactive

Cc1nc(N)sc1CCN
Potency [6]: > 46 µM (inactive)
Potency [7]: > 46 µM (inactive)
outcome [8]: inactive
Potency [9]: inactive
activity change, negative = inhibition [17]: 3.05% (inactive)
max response [17, 20]: -8.41%
max response [17, 21]: -2.18%
Potency [18]: inactive
Potency [19]: inactive
Potency [1]: inactive
Potency [2]: inactive

CNCCc1cnc[nH]1
Potency [4]: inactive
Potency [6]: > 46 µM (inactive)
Potency [7]: > 46 µM (inactive)
activity change, negative = inhibition [17]: 4.08% (inactive)
max response [17, 20]: -7.35%
max response [17, 21]: -3.08%
Potency [18]: inactive
Potency [19]: inactive
Potency [1]: inactive
Potency [2]: inactive

COC(=O)/C=C\C(=O)N[C@@H]1CC[C@@]2(O)[C@H]3Cc4ccc(O)c5c4[C@@]2(CCN3CC2CC2)[C@@H]1O5
Potency [6]: > 46 µM (inactive)
Potency [7]: > 46 µM (inactive)
outcome [8]: inactive
activity change, negative = inhibition [17]: -0.127% (inactive)
max response [17, 20]: -6.87%
max response [17, 21]: -10.5%
Potency [18]: inactive
Potency [19]: inactive
Potency [1]: inactive
Potency [2]: inactive

CN1CCc2cc(O)cc3c2C1Cc1ccc(O)c(O)c1-3 (stereo unspecified)
Potency [1]: 18.9 µM (active)
Potency [2]: inactive

CN1[C@@H]2CC[C@H]1CC(O[C@@H](c1ccccc1)c1ccc(Cl)cc1)C2 (stereo partly specified)
outcome [3]: inactive
Potency [4]: inactive
outcome [5]: inactive
Potency [6]: > 46 µM (inactive)
Potency [7]: > 46 µM (inactive)
outcome [10]: inactive
Potency [11]: 0.0126 µM (active)
outcome [12]: inactive
outcome [13]: inactive
outcome [14]: inactive
outcome [15]: inactive
outcome [16]: inactive
Potency [19]: inactive
Potency [1]: inactive
Potency [2]: inactive

CCCN(CCC)[C@@H]1CCc2c(OC)cccc2[C@@H]1C
Potency [4]: 31.6 µM (active)
Potency [7]: > 46 µM (inactive)
outcome [8]: inactive
activity change, negative = inhibition [17]: -0.226% (inactive)
max response [17, 20]: 8.03%
max response [17, 21]: 12.1%
Potency [19]: inactive
Potency [1]: inactive
Potency [2]: inactive

CCOC(=O)c1ncn2c1[C@H]1CCCN1C(=O)c1cc(OC)ccc1-2
outcome [3]: inactive
Potency [4]: inactive
outcome [5]: inactive
Potency [7]: > 46 µM (inactive)
outcome [8]: inactive
Potency [9]: inactive
outcome [10]: inactive
Potency [11]: inactive
outcome [12]: inactive
outcome [13]: inactive
outcome [14]: inactive
outcome [15]: inactive
outcome [16]: inactive
Potency [18]: inactive
Potency [19]: inactive
Potency [1]: inactive
Potency [2]: inactive

C[C@@H](Cc1ccc(OCC(=O)O)cc1)NC[C@H](O)c1cccc(Cl)c1
outcome [3]: inactive
Potency [4]: inactive
outcome [5]: inactive
Potency [6]: > 46 µM (inactive)
Potency [7]: > 46 µM (inactive)
outcome [8]: inactive
Potency [9]: inactive
outcome [10]: inactive
Potency [11]: 14.1 µM (active)
outcome [12]: inactive
outcome [13]: inactive
outcome [14]: inactive
outcome [15]: inactive
outcome [16]: inactive
Potency [18]: inactive
Potency [19]: inactive
Potency [1]: inactive
Potency [2]: inactive

CCN1C[C@]2(C)CC[C@H](O)[C@@]34C5C[C@@H]6[C@@H](OC)C[C@@](O)(C5[C@H]6O)[C@@H](CC23)[C@@H]14 (stereo partly specified)
activity change, negative = inhibition [17]: 1.68% (inactive)
max response [17, 20]: -11.5%
max response [17, 21]: -11%
Potency [19]: inactive
Potency [1]: inactive
Potency [2]: inactive

Source: PubChem BioAssay (NCATS)
